Results on eight compounds are retold here after PubChem BioAssay (NCATS).

A short description of experiment [1]: Cytometry Cell-Based qHTS for Inhibitors of the mTORC1 Signaling Pathway in MEF cells (AID 2668).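 Further: Tsc2-/- p53-/- mouse embryonic fibroblasts stably re-expressing wild-type Tsc2; percent cells positive for phospho-rpS6 Ser235/236 relative to propidium iodide stain; series mostly up to about 38 µM.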 The method in brief:
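Tsc2-/-, p53-/- MEFs re-expressing WT Tsc2; cpd 24 hrs, 37 degree Celsius; PFA fix, Alexa-488 p-rpS6 (Ser235/236) Ab 2 hrs RT, PI counterstain; Acumen 488nm scan; p-S6/PI ratio → % positive cells; PI count = viability.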
(In general: In qHTS, concentration-response curves come from the screen itself.)

Experiment [2] is described as follows: Validation screen for inhibitors of Lassa infection (AID 463096; calls by dose curve).
Experiment [3] can be described thus: Validation screen for small molecules that induce DNA re-replication in MCF 10A normal breast cells (AID 463097). Further: nearly all actives have a fitted effect of over 60% in size. The method in brief:
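Image-based qHTS: normal breast cells are incubated with compound for 48 hr, stained with Hoechst, and scanned for total nuclear fluorescence. Compounds raising the fraction of nuclei with elevated DNA content count as re-replication inducers.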

Experiment [4] deals with Ubiquitin carboxyl-terminal hydrolase 2 (Homo sapiens) (UniProt O75604). Description: qHTS Validation Assay for Inhibitors of Ubiquitin-specific Protease USP2a Using CHOP2 as the Reporter (AID 463106). An outline of the steps: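 Readout was coupled fluorescence (Ex 485/Em 531 nm), read 60 min after adding 25 nM final Ub-CHOP2 and 25 nM reporter substrate. Beforehand, 10 nM final USP2 core had 30 min at RT with compound in pH 8.0 buffer. Curves were fitted after normalization to NEM and flagged for artifacts using time-zero reads.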

For experiment [5], the target named is DNA polymerase III PolC-type (Bacillus subtilis (strain 168)) (UniProt P13267). The experiment can be described thus: qHTS Validation Assay for the Inhibitors of DNA Replication in Gram-Positive Bacteria (AID 485295).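 Further: reconstituted holoenzyme with PolC plus beta clamp SSB and primase; PicoGreen fluorescence of double-stranded DNA made on primed circular M13 template; series mostly up to about 57 µM.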 An outline of the steps:
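First, compound is mixed with the reconstituted replication complex and held at room temperature. Next, circular single-stranded M13Gori with nucleotides starts synthesis. Finally, PicoGreen in EDTA halts the reaction and stains double-stranded product for fluorescence reading.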

In experiment [6] the target is Tumor susceptibility gene 101 protein (Homo sapiens) (UniProt Q99816). Description: qHTS Validation Assay for Iinhibitors of HIV-1 Budding by Blocking the Interaction of PTAP/TSG101 (AID 485342; calls by dose curve). The method in brief: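 Binding of a FITC-tagged PTAP-motif peptide (50 nM) to the Tsg101 binding domain (10 uM) is monitored by fluorescence polarization. Compounds are pin-delivered before peptide addition, and incubation runs 20 min at room temperature.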

The nature of experiment [7]: qHTS Validation Assay to Find Inhibitors of Chronic Active B-Cell Receptor Signaling (AID 485345; active means well fitted curve in the direction sought with a large enough effect in the main read-out, with a control signal flat, not every such curve was filed as active). An outline of the steps: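 Read-out: ratio of filter-corrected green (IkappaBalpha fusion) to red (native) luciferase signal in doxycycline-induced TMD8 cells after 4 h at 37C. Titration spanned 46 uM–3 nM; Data were normalised to basal cells and 10 uM MG-132 wells.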
In experiment [8] the target is Beta-2 adrenergic receptor (Homo sapiens) (UniProt P07550). Description: qHTS validation assay of beta-arrestin-biased ligands of beta2-adrenergic receptor (AID 485366). The method in brief: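 Compound series up to 46 microM applied to beta2-AR/beta-arrestin Tango cells, 18 hr, 37 degrees C, 5% CO2. Read-out: tTA-driven luciferase luminescence, converted to %Activity; concentration-response curves assigned curve classes.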

The target in experiment [9] is ATP-dependent 6-phosphofructokinase (Trypanosoma brucei brucei) (UniProt O15648). Description: qHTS Validation Assay to Find Inhibitors of T. brucei phosphofructokinase (AID 485368). The method in brief:
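qHTS format, up to 57 uM. PFK 1.25 nM; F6P 0.5 mM; ATP 0.1 mM; 5 mM MgCl2, 0.01% Tween20, 0.1% BSA; 0.1 M TEA pH 8.0; 45 min RT; ADP-Glo readout; no-enzyme control = full inhibition.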

Experiment [10] addresses Thioredoxin reductase 1, cytoplasmic (Rattus norvegicus) (UniProt O89049). The experiment can be described thus: qHTS Assay for Substrates of Mammalian Selenoprotein Thioredoxin Reductase 1 (TrxR1) (AID 488772).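 Further: series mostly up to about 57 µM; a drop in NADPH fluorescence below the no-compound background marks a TrxR1 substrate.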 An outline of the steps: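 In this dual-purpose format, potential substrates are identified from the first fluorescence read after selenite addition, not from the 8-minute delta. Rat enzyme is preincubated with NADPH and then with compound at ~22 deg C.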

For experiment [11] the target is unchanged. Description: qHTS Assay for Inhibitors of Mammalian Selenoprotein Thioredoxin Reductase 1 (TrxR1) (AID 488773).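 Further: drop in NADPH fluorescence over an 8 min run after selenite addition; series mostly up to about 57 µM; nearly all actives have a fitted effect of over 40% in size.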 The note with it: Potency: inhibition. The method in brief:
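Inhibition is scored from the loss of NADPH fluorescence between first and last reads of an 8-min kinetic run. Selenite (400 uM) was the substrate, added after 15 min compound preincubation at room temperature.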

Experiment [12] has as its target Flap endonuclease 1 (Homo sapiens) (UniProt P39748). Description: qHTS Validation Assay for the Inhibitors of Human Flap endonuclease 1 (FEN1) (AID 488816). An outline of the steps: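 qHTS format: compounds and 10 nM FEN1 incubated 15 min at room temperature before adding 50 nM substrate. Cleavage followed by reads at 0 and 15 min; normalized data fitted to a four-parameter Hill curve.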

For experiment [13], the target named is M-phase phosphoprotein 8 (Homo sapiens) (UniProt Q99549). Description: qHTS Validation Assay for Inhibitors for MPP8 Chromodomain Interactions with Methylated Histone Tails (AID 488949).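 Further: 50 nM MPP8 with 50 nM peptide preformed then compounds added for 30 min; AlphaScreen signal from MPP8 chromodomain bound to biotinylated H3K9me3 peptide; top concentration of the series differs between compounds; nearly all actives have a fitted effect of over 55% in size.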 The method in brief: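 50 nM MPP8 + 50 nM b-H3K9me3 peptide, PBS pH 7.4/0.01% Tween-20, 30 min RT; + cpd 30 min RT; + AlphaScreen donor/Ni-chelate acceptor beads 10 ug/mL final, 30 min dark; luminescence read.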

Experiment [14] has as its target Methanococcus maripaludis chaperonin (MmCpn) (UniProt Q6LX38). The experiment can be described thus: High-Throughput Screening for Modulators of Cytosolic Chaperonin Activity: MmCpn Primary Screen (AID 488978).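 Further: 50 nM MmCpn enzyme hydrolysing 30 µM ATP at 37 °C.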 The method in brief: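 Steps: chaperonin 50 nM final; add compound, 5 min RT; start with ATP, 30 uM final; hold 10 min at 37C; add ADP Transcreener HTRF reagent, 5 min; read ex 320, em 590 and 665 nm.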

Experiment [15] has as its target Transient receptor potential cation channel subfamily V member 1 (Homo sapiens) (UniProt Q8NER1). The experiment can be described thus: HTS Assay for Compounds that Act as Enhancers of the Vanilloid Receptor 1 (AID 488979). The method in brief:
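Calcium influx kinetics via Fluo-8 (480/520 nm) in TRPV1-expressing cells, 2000/well cultured overnight at 35.5C. Compound-alone read 3 min (agonist phase), followed by EC20 capsaicin challenge for 2 min (enhancer phase).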

Experiment [16] addresses Thyrotropin receptor (Homo sapiens) (UniProt P16473). Description: qHTS Assay for Antagonists of the Thyroid Stimulating Hormone Receptor (AID 488980). Further: series mostly up to about 58 µM. An outline of the steps: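 Readout is cAMP by HTRF competition between cellular cAMP and cAMP-d2 for a cryptate-labelled antibody. Antagonism was assessed in TSHR-transfected HEK293 cells stimulated with 4 nM TSH (EC80, final) in the presence of RO 20-1724.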

Experiment [17] deals with D(1A) dopamine receptor (Homo sapiens) (UniProt P21728). Description: HTS Assay for Allosteric Agonists of the Human D1 Dopamine Receptor: Primary Screen for Agonists (AID 488981). The method in brief: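 Calcium flux in an inducible, force-coupled HEK293 Trex D1 line (overnight at 30 C): agonist mode is the 180 s kinetic read after compound; potentiator mode is the following 180 s read after dopamine at EC20.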

Experiment [18] can be described thus: Quantitative high throughput screen for delayed death inhibitors of the malarial parasite plastid, 96 hour incubation (AID 488745). Further: nearly all actives have a fitted effect of over 70% in size. Further: potency means the concentration at half of the fitted maximal effect. An outline of the steps:
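Two-generation (96 h) exposure of luciferase-reporter P. falciparum in erythrocytes, 2% hematocrit, 0.1% parasitemia final, 37 C, 5% CO2, RPMI 1640 with 0.5% Albumax. Growth inhibition scored by reduced luminescence.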

A short description of experiment [19]: Quantitative high throughput screen for delayed death inhibitors of the malarial parasite plastid, 48 hour incubation (AID 488752). Further: nearly all actives have a fitted effect of over 65% in size. Further: potency means the concentration at half of the fitted maximal effect. The method in brief: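 Cultures: infected erythrocytes at final 2% hematocrit and 0.1% parasitemia in Albumax-supplemented RPMI. Parasites express integrated firefly luciferase. Incubation with compound lasts 48 h before luminescent detection of remaining reporter activity.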

In experiment [20] the target is Chromobox protein homolog 1 (Homo sapiens) (UniProt P83916). The experiment can be described thus: qHTS Validation Assay for Inhibitors of HP1-beta Chromodomain Interactions with Methylated Histone Tails (AID 488953).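 Further: loss of AlphaScreen luminescence from HP1-beta binding biotinylated H3K9me3 peptide; series mostly up to about 110 µM; nearly all actives have a fitted effect of over 50% in size.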 The method in brief: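 Compounds pinned into a preassembled complex of HP1-beta and trimethyl-K9 histone H3(1-18) biotin peptide (50 nM each; PBS pH 7.4, 0.01% Tween-20). After 30 min, bead-based AlphaScreen detection followed.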

Records with an inconclusive call do not appear. Calls of active or inactive are those of the source. Unless noted, the call rests on the fitted dose curve; in most records, active means well fitted curve in the direction sought with a large enough effect; inconclusive means small, poorly fitted or top-dose-only effect, or another doubt; inactive means no such curve, though single readings can be large; an effect the other way counts as inactive or inconclusive.

Sequence of Ubiquitin carboxyl-terminal hydrolase 2 (Homo sapiens) (O75604 whole entry, looked up): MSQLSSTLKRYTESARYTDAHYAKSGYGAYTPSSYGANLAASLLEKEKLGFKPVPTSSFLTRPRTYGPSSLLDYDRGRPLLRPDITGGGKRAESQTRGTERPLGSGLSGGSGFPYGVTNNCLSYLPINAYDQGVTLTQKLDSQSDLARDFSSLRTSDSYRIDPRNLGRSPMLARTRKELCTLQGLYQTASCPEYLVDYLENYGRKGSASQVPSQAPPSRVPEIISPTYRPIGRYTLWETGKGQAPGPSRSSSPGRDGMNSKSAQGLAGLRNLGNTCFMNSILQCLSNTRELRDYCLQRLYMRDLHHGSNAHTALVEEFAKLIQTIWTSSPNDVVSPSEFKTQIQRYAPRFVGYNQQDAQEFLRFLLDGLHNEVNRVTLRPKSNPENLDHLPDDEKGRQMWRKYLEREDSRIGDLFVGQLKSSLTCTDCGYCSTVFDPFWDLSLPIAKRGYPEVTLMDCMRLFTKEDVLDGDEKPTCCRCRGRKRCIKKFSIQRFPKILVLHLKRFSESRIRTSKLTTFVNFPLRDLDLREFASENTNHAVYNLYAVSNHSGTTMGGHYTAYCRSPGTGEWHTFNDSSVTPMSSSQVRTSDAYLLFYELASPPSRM
Sequence of Beta-2 adrenergic receptor (Homo sapiens) (P07550 whole entry, looked up): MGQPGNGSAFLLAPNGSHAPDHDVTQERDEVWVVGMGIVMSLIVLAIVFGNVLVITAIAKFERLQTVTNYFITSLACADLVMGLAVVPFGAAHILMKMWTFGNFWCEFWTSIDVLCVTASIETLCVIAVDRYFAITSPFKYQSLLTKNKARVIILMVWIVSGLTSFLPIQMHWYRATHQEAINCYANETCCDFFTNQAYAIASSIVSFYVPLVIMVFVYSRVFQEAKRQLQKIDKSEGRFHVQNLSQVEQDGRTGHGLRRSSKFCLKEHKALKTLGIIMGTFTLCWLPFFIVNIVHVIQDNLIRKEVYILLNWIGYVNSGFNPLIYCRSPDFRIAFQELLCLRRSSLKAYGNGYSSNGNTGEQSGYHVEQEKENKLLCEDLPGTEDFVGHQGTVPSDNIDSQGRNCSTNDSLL
Sequence of Thyrotropin receptor (Homo sapiens) (P16473 whole entry, looked up): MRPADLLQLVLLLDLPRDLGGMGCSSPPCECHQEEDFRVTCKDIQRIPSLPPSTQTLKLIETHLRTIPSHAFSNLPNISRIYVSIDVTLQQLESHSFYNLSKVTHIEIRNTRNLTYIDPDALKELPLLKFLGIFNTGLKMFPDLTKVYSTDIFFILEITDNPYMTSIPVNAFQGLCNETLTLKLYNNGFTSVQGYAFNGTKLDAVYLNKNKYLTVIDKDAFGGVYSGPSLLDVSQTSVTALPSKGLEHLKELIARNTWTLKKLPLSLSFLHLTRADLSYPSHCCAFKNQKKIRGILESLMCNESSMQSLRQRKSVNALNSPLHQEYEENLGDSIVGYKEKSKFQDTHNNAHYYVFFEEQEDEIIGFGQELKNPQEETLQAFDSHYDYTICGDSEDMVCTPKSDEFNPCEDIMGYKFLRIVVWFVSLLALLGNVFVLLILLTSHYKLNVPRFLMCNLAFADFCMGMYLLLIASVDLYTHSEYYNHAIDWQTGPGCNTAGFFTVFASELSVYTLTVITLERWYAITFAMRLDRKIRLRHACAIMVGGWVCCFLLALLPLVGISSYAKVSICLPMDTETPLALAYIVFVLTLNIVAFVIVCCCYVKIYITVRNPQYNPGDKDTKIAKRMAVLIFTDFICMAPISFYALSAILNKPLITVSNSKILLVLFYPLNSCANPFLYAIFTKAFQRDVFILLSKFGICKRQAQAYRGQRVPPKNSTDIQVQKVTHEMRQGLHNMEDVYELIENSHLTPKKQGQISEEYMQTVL
Sequence of Chromobox protein homolog 1 (Homo sapiens) (P83916 whole entry, looked up): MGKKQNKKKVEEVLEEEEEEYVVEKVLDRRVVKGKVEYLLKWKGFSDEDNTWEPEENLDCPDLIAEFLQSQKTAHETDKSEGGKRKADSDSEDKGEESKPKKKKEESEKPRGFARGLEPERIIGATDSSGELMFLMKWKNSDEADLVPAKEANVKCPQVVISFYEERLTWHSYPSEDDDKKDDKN
Sequence of Thioredoxin reductase 1, cytoplasmic (Rattus norvegicus) (O89049 whole entry, looked up): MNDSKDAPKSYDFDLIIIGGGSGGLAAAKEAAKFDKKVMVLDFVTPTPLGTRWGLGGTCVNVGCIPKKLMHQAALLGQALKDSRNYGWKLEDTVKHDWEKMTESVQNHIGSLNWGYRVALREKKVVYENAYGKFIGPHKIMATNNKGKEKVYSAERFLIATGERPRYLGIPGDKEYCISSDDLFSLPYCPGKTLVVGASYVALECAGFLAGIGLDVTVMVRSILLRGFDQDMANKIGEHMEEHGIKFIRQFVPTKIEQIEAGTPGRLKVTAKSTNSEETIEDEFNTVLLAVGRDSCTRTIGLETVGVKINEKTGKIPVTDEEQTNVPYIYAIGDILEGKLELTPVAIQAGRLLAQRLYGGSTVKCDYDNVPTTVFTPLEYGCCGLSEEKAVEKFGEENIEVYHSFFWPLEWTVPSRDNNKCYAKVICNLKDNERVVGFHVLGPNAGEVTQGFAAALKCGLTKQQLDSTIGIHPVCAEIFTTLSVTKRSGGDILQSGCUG
Sequence of M-phase phosphoprotein 8 (Homo sapiens) (Q99549 whole entry, looked up): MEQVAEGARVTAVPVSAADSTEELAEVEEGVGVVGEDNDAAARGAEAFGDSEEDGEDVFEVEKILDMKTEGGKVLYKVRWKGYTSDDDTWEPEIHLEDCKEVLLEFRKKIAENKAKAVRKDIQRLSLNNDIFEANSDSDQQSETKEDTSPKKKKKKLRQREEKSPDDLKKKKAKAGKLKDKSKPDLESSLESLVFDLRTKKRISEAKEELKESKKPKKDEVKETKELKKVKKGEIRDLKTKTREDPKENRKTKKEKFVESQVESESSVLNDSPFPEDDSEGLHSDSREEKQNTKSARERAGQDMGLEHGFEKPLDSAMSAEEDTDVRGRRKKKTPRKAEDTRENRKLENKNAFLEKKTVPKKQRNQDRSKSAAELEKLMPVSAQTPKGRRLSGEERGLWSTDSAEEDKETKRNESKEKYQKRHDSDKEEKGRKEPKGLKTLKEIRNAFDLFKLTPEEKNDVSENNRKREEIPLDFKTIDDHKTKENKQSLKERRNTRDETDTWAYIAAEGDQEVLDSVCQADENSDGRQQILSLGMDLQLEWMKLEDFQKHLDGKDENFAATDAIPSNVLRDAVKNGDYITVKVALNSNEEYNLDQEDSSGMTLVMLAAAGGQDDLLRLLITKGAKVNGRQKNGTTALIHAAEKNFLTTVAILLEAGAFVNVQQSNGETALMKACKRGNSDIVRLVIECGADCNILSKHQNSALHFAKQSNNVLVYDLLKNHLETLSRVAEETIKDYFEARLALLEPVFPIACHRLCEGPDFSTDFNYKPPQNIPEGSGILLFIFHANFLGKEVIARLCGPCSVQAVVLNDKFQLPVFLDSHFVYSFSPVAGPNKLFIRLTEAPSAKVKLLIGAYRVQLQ
Sequence of Transient receptor potential cation channel subfamily V member 1 (Homo sapiens) (Q8NER1 whole entry, looked up): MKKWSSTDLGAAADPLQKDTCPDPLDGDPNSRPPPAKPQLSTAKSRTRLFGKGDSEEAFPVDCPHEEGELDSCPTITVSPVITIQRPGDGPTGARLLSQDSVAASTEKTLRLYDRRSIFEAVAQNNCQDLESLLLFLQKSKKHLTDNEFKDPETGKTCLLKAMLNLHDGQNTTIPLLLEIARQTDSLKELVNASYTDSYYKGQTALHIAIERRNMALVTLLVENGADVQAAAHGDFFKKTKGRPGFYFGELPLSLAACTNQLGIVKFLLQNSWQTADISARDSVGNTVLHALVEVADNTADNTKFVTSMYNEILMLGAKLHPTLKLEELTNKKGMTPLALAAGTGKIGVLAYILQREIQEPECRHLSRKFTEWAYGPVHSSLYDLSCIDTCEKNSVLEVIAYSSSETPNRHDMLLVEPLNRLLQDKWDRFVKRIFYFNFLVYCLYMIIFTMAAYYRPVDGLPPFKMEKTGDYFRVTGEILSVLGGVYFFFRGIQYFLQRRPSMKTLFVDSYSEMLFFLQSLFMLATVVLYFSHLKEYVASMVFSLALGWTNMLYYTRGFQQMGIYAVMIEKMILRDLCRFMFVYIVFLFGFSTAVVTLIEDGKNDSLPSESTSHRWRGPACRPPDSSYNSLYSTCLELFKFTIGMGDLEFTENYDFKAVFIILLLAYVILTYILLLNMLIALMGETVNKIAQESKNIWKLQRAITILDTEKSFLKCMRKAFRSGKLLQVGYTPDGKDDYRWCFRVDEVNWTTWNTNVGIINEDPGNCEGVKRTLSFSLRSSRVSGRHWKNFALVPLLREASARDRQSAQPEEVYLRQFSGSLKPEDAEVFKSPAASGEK
Sequence of Methanococcus maripaludis chaperonin (MmCpn) (Q6LX38 1-543): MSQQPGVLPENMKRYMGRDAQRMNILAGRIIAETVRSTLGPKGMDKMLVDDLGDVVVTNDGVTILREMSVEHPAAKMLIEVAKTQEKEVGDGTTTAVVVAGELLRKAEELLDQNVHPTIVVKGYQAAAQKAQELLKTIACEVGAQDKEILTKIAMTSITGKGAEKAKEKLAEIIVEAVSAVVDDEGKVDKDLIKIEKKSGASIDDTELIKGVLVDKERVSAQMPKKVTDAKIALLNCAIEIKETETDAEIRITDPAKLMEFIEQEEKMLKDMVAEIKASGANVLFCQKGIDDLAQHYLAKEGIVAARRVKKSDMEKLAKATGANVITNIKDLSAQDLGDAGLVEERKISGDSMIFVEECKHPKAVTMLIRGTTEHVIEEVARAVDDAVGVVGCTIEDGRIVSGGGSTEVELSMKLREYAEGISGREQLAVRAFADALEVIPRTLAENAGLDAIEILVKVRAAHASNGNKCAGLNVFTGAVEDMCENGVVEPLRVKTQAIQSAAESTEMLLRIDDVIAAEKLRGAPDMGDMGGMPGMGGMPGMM

`CCS(=O)(=O)Nc1cccc(C(=C2CCCCC2)c2cnc[nH]2)c1`: the Potency entry in experiment [1], in [2], in experiment [3], in experiment [4], in [5] and in experiment [7] was “inactive” in each case. Also, the Potency entry in experiment [9], in experiment [11], in [12], in experiment [13] and in experiment [17] was “inactive” each time. In addition, the compound was called inactive in [6], in experiment [8], in experiment [10], in experiment [14], in experiment [15] and in [16].
As to `C[N+]1(C)CCN(c2ccccc2)CC1`, the Potency result in [1], in experiment [2], in experiment [3], in experiment [4], in experiment [5] and in [18] was “inactive” in each case. Further, the Potency result in experiment [19], in experiment [11], in experiment [12] and in [13] was “inactive” each time. Moreover, the outcome in [6], in [8], in experiment [10], in [14], in experiment [15] and in [16] was inactive.
With `CC12NC(Cc3ccccc31)c1ccccc12` (stereo unspecified), the Potency result in [1], in experiment [2], in experiment [3], in experiment [4], in [5] and in experiment [7] was “inactive” each time. The Potency result in [18], in experiment [19], in experiment [11], in experiment [12], in experiment [13] and in experiment [20] was “inactive” in each case. Further, the compound was called inactive in experiment [6], in experiment [8], in experiment [10], in experiment [14], in experiment [15] and in experiment [16].
In the case of `C[N+]1(C)CCOC(O)(c2ccc(-c3ccc(C4(O)C[N+](C)(C)CCO4)cc3)cc2)C1` (stereo unspecified), the Potency result in experiment [1], in experiment [2], in experiment [3], in experiment [4], in experiment [5] and in experiment [7] was “inactive” each time. Also, the Potency result in experiment [18], in experiment [11], in experiment [12], in experiment [13], in experiment [20] and in [17] was “inactive” in each case. Further, the outcome in experiment [6], in [8], in [10], in [14], in experiment [15] and in experiment [16] was inactive.
Turning to `C[C@H](Cc1ccc2c(c1)OC(C(=O)O)(C(=O)O)O2)NC[C@H](O)c1cccc(Cl)c1`, the Potency entry in experiment [1], in experiment [2], in experiment [3], in experiment [4], in experiment [5] and in [7] was “inactive” each time. Further, the Potency result in experiment [18], in [19], in experiment [11], in experiment [12], in [13] and in experiment [20] was “inactive” each time. The Potency entry in experiment [17] is “inactive”. The result in [6], in experiment [10], in experiment [14], in experiment [15] and in [16] was inactive.
With `NCC(CP(=O)(O)O)c1ccc(Cl)cc1` (stereo unspecified), the Potency result in experiment [1], in experiment [2], in experiment [3], in experiment [4], in experiment [5] and in experiment [9] was “inactive” in each case. The Potency result in experiment [18], in experiment [19], in experiment [11], in experiment [12], in experiment [13] and in [20] was “inactive” each time. Also, the Potency result in experiment [17] is “inactive”. Also, the compound was classed as inactive in experiment [6], in [8], in experiment [10], in experiment [14], in experiment [15] and in experiment [16].
For the compound `C=CCN1C[C@@H](C)N([C@H](c2ccc(C(=O)N(CC)CC)cc2)c2cccc(OC)c2)C[C@@H]1C`, the Potency entry in [1], in [2], in experiment [3], in experiment [4], in [5] and in experiment [7] was “inactive” in each case. Also, the Potency entry in [11], in [12], in experiment [13] and in experiment [17] was “inactive” each time. For the same compound, the compound was called inactive in [6], in experiment [8], in experiment [10], in experiment [14], in experiment [15] and in experiment [16]. In addition, the Potency in experiment [18] was 4.65 µM (active); in experiment [19], 5.22 µM (active).
On to `N[C@@]1(C(=O)O)CC[C@@H](C(=O)O)C1`, for which the Potency entry in experiment [1], in experiment [2], in experiment [3], in experiment [4], in experiment [5] and in experiment [7] was “inactive” each time. The Potency result in experiment [18], in experiment [19], in [11], in [13] and in [20] was “inactive” in each case. For the same compound, the compound was called inactive in experiment [6], in experiment [8], in experiment [10], in experiment [14], in experiment [15] and in experiment [16].
